Experimental data taken from paper PMC7862700, “An all-to-all approach to the identification of sequence-specific readers for epigenetic DNA modifications on cytosine”.

Legend:
Test in all cases: DAPPL (digital affinity profiling via proximity ligation, sequencing); 10 mM Tris-HCl pH 7.5, 50 mM NaCl, 1 mM DTT, 4% glycerol, room temperature, 30 min; GST-TFs on glutathione beads, 16-mer random dsDNA library, 0.1% formaldehyde crosslink after washing; high values mean tight binding
FLI1 = target: T1, FLI1 (Homo sapiens, UniProt Q01543 1-452); conditions: protein: recombinant; tags: N-terminal GST; dsDNA, one strand shown
T1 sequence: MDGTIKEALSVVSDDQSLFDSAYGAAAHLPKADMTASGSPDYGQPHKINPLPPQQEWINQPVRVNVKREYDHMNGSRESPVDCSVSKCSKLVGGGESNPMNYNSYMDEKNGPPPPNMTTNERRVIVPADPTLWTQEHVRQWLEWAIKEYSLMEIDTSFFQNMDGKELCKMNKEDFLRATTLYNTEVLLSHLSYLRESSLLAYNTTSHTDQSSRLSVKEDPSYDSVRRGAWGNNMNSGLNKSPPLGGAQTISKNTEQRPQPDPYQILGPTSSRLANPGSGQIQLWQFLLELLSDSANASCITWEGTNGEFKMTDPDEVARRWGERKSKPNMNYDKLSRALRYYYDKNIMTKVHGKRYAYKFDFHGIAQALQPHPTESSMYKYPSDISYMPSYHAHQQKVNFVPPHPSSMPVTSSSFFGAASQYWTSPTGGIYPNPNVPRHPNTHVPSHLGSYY
In short: (§1)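 Human transcription factors carrying a GST fusion were produced in yeast, bound to glutathione beads, tagged with DNA barcodes and pooled together with a tag-only sample. Each pool was held with 200 nmole of a random double-stranded 16-mer DNA library in Tris/NaCl/DTT/glycerol buffer for 30 min at room temperature, then washed, crosslinked in 0.1% formaldehyde, proximity-ligated with BsaI/T4 ligase (1 h, 37 °C), PCR-amplified and sequenced on an Illumina NextSeq500. Binding signal is the read frequency of each hexamer for a given factor divided by its frequency in the tag-only sample.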

ELK1 = target: T2, ELK1 (Homo sapiens, UniProt P19419 1-428); conditions: protein: recombinant; tags: N-terminal GST; dsDNA, one strand shown
T2 sequence: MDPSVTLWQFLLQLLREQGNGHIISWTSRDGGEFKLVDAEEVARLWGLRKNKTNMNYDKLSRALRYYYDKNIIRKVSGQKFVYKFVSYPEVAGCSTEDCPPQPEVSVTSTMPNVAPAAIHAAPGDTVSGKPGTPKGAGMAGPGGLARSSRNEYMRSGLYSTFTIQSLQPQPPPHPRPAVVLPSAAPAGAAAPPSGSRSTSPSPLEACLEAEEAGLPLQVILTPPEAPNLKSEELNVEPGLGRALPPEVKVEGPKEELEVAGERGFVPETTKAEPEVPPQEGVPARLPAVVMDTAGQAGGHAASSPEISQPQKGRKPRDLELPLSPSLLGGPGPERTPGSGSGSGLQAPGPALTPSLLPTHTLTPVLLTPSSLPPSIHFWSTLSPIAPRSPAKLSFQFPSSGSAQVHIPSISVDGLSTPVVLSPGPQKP
In short: as §1

GABPA = target: T3, GABPA (Homo sapiens, UniProt Q06546 1-454); conditions: protein: recombinant; tags: N-terminal GST; dsDNA, one strand shown
T3 sequence: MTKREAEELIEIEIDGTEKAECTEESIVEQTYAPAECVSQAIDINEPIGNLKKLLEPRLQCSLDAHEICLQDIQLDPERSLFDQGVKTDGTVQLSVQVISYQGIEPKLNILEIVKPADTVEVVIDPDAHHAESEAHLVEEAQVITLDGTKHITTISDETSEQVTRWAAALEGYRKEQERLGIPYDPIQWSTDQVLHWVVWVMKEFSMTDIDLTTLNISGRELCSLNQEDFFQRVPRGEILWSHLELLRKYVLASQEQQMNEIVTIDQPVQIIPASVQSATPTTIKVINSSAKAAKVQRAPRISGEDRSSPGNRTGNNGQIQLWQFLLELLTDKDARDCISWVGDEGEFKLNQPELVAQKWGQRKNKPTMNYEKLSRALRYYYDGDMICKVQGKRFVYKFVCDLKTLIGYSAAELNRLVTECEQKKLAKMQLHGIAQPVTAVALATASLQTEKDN
In short: as §1

ERG = target: T4, ERG (Homo sapiens, UniProt P11308 1-479); conditions: protein: recombinant; tags: N-terminal GST; dsDNA, one strand shown
T4 sequence: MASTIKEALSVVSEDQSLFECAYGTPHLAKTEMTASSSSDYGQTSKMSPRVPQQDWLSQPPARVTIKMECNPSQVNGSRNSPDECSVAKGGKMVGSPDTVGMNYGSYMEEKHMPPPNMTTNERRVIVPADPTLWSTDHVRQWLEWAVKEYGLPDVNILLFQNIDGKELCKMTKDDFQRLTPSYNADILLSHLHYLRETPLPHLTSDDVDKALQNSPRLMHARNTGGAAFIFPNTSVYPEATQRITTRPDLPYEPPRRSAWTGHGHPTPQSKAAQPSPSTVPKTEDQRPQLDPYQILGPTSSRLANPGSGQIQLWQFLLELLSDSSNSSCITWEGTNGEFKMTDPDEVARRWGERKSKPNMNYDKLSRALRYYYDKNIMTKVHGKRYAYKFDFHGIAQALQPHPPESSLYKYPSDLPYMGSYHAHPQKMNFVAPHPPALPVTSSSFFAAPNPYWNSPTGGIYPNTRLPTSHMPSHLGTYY
In short: as §1

ELF1 = ELF1 (Homo sapiens, UniProt P32519 1-619); conditions: protein: recombinant; tags: N-terminal GST; dsDNA, one strand shown
In short: as §1

EHF = target: T5, EHF (Homo sapiens, UniProt Q9NZC4 1-300); conditions: protein: recombinant; tags: N-terminal GST; dsDNA, one strand shown
T5 sequence: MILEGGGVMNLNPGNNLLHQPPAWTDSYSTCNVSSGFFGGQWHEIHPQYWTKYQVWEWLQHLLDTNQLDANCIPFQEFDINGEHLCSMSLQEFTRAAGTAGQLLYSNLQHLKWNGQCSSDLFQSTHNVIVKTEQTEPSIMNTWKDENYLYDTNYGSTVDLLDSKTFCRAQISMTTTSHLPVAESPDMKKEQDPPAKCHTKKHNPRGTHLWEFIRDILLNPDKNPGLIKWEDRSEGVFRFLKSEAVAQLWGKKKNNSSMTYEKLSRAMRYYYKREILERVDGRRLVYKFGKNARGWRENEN
In short: as §1

SPI1 = SPI1 (Homo sapiens, UniProt P17947 1-270); conditions: protein: recombinant; tags: N-terminal GST; dsDNA, one strand shown
In short: as §1

SPIB = SPIB (Homo sapiens, UniProt Q01892 1-262); conditions: protein: recombinant; tags: N-terminal GST; dsDNA, one strand shown
In short: as §1

ELK3 = target: T6, ELK3 (Homo sapiens, UniProt P41970 1-407); conditions: protein: recombinant; tags: N-terminal GST; dsDNA, one strand shown
T6 sequence: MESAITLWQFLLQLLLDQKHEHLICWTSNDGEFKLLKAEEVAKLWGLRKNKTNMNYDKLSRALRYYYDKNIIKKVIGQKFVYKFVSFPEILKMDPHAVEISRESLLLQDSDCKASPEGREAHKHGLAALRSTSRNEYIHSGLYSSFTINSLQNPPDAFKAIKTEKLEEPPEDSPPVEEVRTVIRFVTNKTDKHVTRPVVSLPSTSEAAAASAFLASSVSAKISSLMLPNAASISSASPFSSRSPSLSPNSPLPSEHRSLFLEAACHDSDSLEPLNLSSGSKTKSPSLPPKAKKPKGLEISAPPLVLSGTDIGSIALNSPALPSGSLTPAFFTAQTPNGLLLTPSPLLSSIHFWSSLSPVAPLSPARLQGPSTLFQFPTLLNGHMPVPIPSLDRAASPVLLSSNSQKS
In short: as §1

FEV = target: T7, FEV (Homo sapiens, UniProt Q99581 1-238); conditions: protein: recombinant; tags: N-terminal GST; dsDNA, one strand shown
T7 sequence: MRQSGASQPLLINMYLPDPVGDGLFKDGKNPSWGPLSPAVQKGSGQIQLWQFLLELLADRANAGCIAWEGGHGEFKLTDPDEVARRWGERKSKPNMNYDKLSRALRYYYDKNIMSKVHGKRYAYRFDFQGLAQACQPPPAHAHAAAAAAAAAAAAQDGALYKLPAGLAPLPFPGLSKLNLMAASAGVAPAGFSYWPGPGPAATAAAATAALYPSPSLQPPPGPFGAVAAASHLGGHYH
In short: as §1

ETV5 = ETV5 (Homo sapiens, UniProt P41161 1-510); conditions: protein: recombinant; tags: N-terminal GST; dsDNA, one strand shown
In short: as §1

HSF1 = HSF1 (Homo sapiens, UniProt Q00613 1-529); conditions: protein: recombinant; tags: N-terminal GST; chain copies: 3; dsDNA, one strand shown
In short: as §1

SPIC = target: T8, SPIC (Homo sapiens, UniProt Q8N5J4 1-248); conditions: protein: recombinant; tags: N-terminal GST; dsDNA, one strand shown
T8 sequence: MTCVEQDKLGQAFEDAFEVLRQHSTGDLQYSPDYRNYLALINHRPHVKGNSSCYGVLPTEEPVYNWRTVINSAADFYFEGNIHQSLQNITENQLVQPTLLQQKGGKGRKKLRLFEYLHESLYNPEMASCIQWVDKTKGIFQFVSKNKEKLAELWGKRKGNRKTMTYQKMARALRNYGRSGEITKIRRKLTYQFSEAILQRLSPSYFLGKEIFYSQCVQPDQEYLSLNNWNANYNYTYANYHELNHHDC
In short: as §1

ELF4 = ELF4 (Homo sapiens, UniProt Q99607 1-663); conditions: protein: recombinant; tags: N-terminal GST; dsDNA, one strand shown
In short: as §1

ELK4 = target: T9, ELK4 (Homo sapiens, UniProt P28324-2 1-405); conditions: protein: recombinant; tags: N-terminal GST; dsDNA, one strand shown
T9 sequence: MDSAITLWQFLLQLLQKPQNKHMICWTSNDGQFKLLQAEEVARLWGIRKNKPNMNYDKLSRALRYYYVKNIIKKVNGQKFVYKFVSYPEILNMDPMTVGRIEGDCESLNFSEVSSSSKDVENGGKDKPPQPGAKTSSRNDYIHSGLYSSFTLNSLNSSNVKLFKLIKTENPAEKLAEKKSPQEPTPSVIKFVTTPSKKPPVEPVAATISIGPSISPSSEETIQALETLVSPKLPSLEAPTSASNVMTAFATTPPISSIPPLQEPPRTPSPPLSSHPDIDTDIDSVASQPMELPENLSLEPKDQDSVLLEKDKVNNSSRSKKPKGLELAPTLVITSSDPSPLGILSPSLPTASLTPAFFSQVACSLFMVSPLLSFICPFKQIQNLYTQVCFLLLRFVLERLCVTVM
In short: as §1

ELF3 = target: T10, ELF3 (Homo sapiens, UniProt P78545 1-371); conditions: protein: recombinant; tags: N-terminal GST; dsDNA, one strand shown
T10 sequence: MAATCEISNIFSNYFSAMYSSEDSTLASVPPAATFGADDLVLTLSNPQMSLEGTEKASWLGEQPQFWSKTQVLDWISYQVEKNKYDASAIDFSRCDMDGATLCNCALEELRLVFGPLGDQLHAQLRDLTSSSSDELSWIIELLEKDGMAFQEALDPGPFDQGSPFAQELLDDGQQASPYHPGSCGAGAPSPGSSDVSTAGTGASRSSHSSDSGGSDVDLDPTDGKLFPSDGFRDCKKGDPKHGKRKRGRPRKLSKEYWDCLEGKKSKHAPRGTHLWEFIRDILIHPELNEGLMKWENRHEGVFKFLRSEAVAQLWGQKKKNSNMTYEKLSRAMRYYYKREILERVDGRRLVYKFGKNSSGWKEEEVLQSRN
In short: as §1

CRX = CRX (Homo sapiens, UniProt O43186 1-299); conditions: protein: recombinant; tags: N-terminal GST; dsDNA, one strand shown
In short: as §1

ETV1 = ETV1 (Homo sapiens, UniProt P50549 1-477); conditions: protein: recombinant; tags: N-terminal GST; dsDNA, one strand shown
In short: as §1

Sequence of ETV5 (P41161 whole entry): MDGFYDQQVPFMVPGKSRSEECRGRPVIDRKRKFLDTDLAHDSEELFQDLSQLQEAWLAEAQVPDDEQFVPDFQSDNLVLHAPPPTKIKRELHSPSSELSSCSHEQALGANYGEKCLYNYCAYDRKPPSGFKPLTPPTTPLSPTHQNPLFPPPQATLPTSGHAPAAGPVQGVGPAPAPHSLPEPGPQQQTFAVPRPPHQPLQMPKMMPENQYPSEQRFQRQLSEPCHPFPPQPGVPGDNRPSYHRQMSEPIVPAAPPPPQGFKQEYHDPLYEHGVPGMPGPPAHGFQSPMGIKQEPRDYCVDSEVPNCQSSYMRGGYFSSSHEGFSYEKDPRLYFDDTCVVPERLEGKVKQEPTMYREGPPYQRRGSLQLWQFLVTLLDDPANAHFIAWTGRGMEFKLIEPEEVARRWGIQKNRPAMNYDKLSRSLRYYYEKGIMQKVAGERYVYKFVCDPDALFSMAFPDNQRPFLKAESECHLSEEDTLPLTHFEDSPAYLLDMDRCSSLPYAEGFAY
Sequence of ELF4 (Q99607 whole entry): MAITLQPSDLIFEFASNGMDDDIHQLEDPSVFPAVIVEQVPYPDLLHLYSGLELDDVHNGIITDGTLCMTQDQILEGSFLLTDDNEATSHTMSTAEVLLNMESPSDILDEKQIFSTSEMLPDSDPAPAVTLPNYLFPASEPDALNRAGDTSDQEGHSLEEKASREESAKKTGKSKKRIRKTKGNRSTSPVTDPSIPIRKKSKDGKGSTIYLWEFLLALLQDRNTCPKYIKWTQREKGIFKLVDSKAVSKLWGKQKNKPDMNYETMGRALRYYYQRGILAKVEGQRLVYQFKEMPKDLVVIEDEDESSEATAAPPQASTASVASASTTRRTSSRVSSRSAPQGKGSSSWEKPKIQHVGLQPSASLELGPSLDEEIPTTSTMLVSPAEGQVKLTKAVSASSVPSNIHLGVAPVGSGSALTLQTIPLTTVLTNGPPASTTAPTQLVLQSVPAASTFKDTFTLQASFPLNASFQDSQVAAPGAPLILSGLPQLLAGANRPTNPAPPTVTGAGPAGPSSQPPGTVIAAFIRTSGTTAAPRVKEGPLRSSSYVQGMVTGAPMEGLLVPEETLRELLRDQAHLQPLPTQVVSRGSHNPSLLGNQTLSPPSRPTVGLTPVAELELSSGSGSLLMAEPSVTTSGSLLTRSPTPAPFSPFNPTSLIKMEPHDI
Sequence of ELF1 (P32519 whole entry): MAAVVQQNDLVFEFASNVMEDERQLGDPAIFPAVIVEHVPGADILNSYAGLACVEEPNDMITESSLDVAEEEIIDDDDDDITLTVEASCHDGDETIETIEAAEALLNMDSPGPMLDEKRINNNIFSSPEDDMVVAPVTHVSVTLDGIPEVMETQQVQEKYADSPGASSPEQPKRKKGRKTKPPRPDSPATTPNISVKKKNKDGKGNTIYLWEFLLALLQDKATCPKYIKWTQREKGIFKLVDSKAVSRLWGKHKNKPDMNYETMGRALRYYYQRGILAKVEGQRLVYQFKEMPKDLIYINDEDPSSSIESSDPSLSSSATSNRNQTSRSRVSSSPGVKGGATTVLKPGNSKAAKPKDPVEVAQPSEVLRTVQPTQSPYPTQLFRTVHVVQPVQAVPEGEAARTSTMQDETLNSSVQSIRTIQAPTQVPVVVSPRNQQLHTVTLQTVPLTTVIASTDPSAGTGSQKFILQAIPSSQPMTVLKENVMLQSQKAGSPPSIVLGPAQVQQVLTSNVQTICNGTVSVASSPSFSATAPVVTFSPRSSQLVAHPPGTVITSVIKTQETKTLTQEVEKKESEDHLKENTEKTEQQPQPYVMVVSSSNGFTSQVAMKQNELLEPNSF
Sequence of SPIB (Q01892 whole entry): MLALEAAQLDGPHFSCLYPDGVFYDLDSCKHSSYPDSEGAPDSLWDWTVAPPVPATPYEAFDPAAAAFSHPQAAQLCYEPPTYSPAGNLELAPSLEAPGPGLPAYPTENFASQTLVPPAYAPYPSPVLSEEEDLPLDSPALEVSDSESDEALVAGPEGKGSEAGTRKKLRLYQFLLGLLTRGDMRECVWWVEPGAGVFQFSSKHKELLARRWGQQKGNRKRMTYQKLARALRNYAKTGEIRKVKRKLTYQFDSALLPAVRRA
Sequence of CRX (O43186 whole entry): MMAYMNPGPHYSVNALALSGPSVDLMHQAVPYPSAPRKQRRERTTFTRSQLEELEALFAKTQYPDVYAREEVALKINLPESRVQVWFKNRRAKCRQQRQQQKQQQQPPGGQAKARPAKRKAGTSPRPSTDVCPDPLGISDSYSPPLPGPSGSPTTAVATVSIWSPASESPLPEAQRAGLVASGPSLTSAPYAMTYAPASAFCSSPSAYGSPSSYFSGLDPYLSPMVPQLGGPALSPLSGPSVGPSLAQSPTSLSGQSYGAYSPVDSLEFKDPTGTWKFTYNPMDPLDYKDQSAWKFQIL
Sequence of ETV1 (P50549 whole entry): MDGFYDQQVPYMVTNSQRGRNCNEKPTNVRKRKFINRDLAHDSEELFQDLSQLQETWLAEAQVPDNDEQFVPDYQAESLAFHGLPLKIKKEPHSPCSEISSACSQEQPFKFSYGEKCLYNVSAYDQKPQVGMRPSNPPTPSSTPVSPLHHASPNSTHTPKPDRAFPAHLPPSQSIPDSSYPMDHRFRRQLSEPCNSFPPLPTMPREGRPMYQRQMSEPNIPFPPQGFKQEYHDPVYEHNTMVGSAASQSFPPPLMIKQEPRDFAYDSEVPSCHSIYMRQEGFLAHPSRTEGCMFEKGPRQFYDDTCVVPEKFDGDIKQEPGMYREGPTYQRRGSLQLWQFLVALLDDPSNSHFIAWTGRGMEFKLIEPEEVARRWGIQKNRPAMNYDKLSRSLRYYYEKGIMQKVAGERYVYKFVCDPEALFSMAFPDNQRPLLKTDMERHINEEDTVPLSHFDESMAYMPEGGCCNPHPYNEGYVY
Sequence of HSF1 (Q00613 whole entry): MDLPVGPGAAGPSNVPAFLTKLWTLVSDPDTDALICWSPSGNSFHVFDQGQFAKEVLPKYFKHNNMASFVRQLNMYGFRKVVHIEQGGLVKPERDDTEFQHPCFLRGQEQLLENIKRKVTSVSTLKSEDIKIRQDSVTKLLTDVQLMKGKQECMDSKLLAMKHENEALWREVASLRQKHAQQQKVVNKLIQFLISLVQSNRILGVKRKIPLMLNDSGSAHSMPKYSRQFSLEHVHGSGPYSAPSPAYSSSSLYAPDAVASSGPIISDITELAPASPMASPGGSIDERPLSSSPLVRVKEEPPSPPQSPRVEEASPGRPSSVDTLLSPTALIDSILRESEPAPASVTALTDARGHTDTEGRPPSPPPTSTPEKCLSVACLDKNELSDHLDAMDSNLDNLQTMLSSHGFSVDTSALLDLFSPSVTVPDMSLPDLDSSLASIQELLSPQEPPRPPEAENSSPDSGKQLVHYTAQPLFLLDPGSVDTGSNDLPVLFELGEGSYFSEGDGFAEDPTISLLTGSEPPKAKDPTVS

GGGCTT
binding signal (FLI1): 1.31 fold enrichment (6-mer frequency, TF over GST control) | binding signal (ELK1): 1.18 fold enrichment (6-mer frequency, TF over GST control) | binding signal (GABPA): 1.15 fold enrichment (6-mer frequency, TF over GST control) | binding signal (ERG): 1.21 fold enrichment (6-mer frequency, TF over GST control) | binding signal (ELF1): 1.19 fold enrichment (6-mer frequency, TF over GST control) | binding signal (EHF): 1.24 fold enrichment (6-mer frequency, TF over GST control) | binding signal (SPI1): 1.1 fold enrichment (6-mer frequency, TF over GST control) | binding signal (SPIB): 1.2 fold enrichment (6-mer frequency, TF over GST control) | binding signal (ELK3): 1.41 fold enrichment (6-mer frequency, TF over GST control) | binding signal (FEV): 1.24 fold enrichment (6-mer frequency, TF over GST control) | binding signal (ETV5): 1.18 fold enrichment (6-mer frequency, TF over GST control) | binding signal (HSF1): 1.46 fold enrichment (6-mer frequency, TF over GST control) | binding signal (SPIC): 1.11 fold enrichment (6-mer frequency, TF over GST control) | binding signal (ELF4): 1.08 fold enrichment (6-mer frequency, TF over GST control) | binding signal (ELK4): 1.22 fold enrichment (6-mer frequency, TF over GST control) | binding signal (ELF3): 1.17 fold enrichment (6-mer frequency, TF over GST control) | binding signal (CRX): 1.77 fold enrichment (6-mer frequency, TF over GST control) | binding signal (ETV1): 1.29 fold enrichment (6-mer frequency, TF over GST control)
